# Bioassay records as filed in PubChem.
# L3MBTL1 block: L3MBTL1 (human) inhibition | actives 0.66% (n = 230,000) | Potency, µM (doses to about 57.1 µM), inactives show top-dose activity, negative = inhibition, usual class: inhibitors | Q9Y468 | AlphaScreen L3MBTL1–H3K9me1 peptide binding; also: % is scaled to controls: 0 for no effect and ±100 for the full control effect; nearly all actives have a fitted effect of over 60% in size
#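 L3MBTL1 50 nM + b-AHA-H3(1-15)K9me1 75 nM, 30 min RT; compound added, 30 min RT; streptavidin donor/Ni-chelate acceptor beads 10 ug/mL each final, 30 min RT dark; AlphaScreen read.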
# JMJD2A Tudor inh: inhibitors of human JMJD2A Tudor domain; actives 4.4% (n = 390,000); Potency, µM (titrated, usually from 114 µM), for the others: top-dose activity change, negative = inhibition, most hits filed as inhibitors; AID 504339; O75164; AlphaScreen JMJD2A-Tudor / H3K4me3 peptide binding; also: % is scaled to controls: 0 for no effect and ±100 for the full control effect; nearly all actives have a fitted effect of over 50% in size
# GLS inhibitor: glutaminase GLS (human) inhibition | O94925 | GLS enzymatic activity, qHTS titration | Potency, µM (doses to about 45.5 µM), for inactives: at the highest dose activity change, negative = inhibition, usual class: inhibitors | actives 0.21% (n = 410,000); also: % is scaled to controls: 0 for no effect and ±100 for the full control effect
#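 Enzyme dispensed in phosphate buffer (45 mM, pH 8.2, 0.02% Tween-20), compounds pinned in, then 1 mM L-glutamine solution and the glutamate oxidase–HRP–Amplex Red mix added; fluorescence read immediately and again after 30 min at room temperature.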
# HP1b binding inh: blocks HP1-beta chromodomain binding to methylated histone tails. AlphaScreen HP1-beta / biotin-H3K9me3 peptide binding. AID 540317. Potency, µM (highest dose often 114 µM), for inactives: top-dose activity change, negative = inhibition, most hits filed as inhibitors. actives 0.56% (n = 390,000); also: nearly all actives have a fitted effect of over 70% in size
# Target sequence (P83916 whole entry, looked up): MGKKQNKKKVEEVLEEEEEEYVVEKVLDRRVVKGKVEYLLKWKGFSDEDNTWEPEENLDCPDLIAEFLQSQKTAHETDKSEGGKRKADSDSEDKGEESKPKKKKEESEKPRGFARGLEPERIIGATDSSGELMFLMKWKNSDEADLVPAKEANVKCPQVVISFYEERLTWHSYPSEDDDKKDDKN
#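 AlphaScreen: HP1-beta (50 nM) preformed 30 min with biotin-H3(1-18)K9me3 peptide (50 nM) in PBS pH 7.4, 0.01% Tween-20. Compound added for 30 min at RT, then streptavidin donor/nickel chelate acceptor beads (10 ug/mL) for 30 min.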
# BAZ2B block: blocks human BAZ2B. actives 4.4% (n = 360,000). AlphaScreen BAZ2B-H3K14Ac peptide displacement. Q9UIF8. Potency, µM (highest dose often 114 µM), inactives show at the top dose activity change, negative = inhibition, usual class: inhibitors. AID 504333; also: % is scaled to controls: 0 for no effect and ±100 for the full control effect; nearly all actives have a fitted effect of over 60% in size
#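 BAZ2B 50 nM plus b-H3(5-23)K14Ac 50 nM, PBS pH 7.4/0.01% Tween-20, 30 min RT; compound added (max 110 uM), 30 min RT; streptavidin donor/Ni-chelate acceptor beads 10 ug/mL final, 20 min dark; AlphaScreen read.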
# G9a block: G9a (human) methyltransferase inhibition; Q96KQ7; G9a H3K9 monomethylation, AlphaScreen, 2 h; Potency, µM (highest dose often 102 µM), without a hit: at the highest dose activity, negative = inhibition, usual class: inhibitors; actives 8.8% (n = 350,000); also: % is scaled to controls: 0 for no effect and ±100 for the full control effect; nearly all actives have a fitted effect of over 75% in size
# Target sequence (Q96KQ7 913-1193 limits assumed): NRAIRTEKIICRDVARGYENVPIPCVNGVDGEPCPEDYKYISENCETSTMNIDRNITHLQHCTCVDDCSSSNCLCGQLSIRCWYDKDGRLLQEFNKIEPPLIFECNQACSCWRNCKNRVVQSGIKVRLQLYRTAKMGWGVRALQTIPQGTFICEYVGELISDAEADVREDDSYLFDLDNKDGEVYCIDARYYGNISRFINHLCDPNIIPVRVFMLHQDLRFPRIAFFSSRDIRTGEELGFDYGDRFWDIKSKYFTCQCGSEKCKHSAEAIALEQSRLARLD
#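 Readings reflect AlphaScreen signal from monomethyl-H3K9 antibody detection. HMT at 20 nM; substrate b-H3K9 500 nM; cofactor SAM 20 uM; 2 h RT reaction; compounds tested as titrations in qHTS with 15 min preincubation.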
# * marks the source's active call; other numbers are inactive results; ? = inconclusive; · = no result shown; [ ] = remark or other dose. An excerpt weighted towards active compounds, which were near 10% of everything screened. Calls follow the shape of the dose curve; as a rule, active = well fitted curve in the direction sought with a large enough effect; inconclusive = small, poorly fitted or top-dose-only effect, or another doubt; inactive = no such curve, though single readings can be large; an effect the other way counts as inactive or inconclusive. Potency is read from the fitted curve at half-maximal effect.
SMILES,L3MBTL1 block,JMJD2A Tudor inh,GLS inhibitor,HP1b binding inh,BAZ2B block,G9a block
CCN(CC)S(=O)(=O)c1cccc(C(=O)NCC2CCCCC2)c1,·,28µM*,?,8%,2%,-9%
Cc1ccc(S(=O)(=O)N2CCN(C(=O)COc3ccc(-c4nnco4)cc3)CC2)cc1,-4%,-34%,-2%,52%,-2%,-4%[59 µM]
CCNc1ccc(S(=O)(=O)N(C)C)cc1[N+](=O)[O-],3%,32µM*,1%,-6%,?,·
Cc1ccc(CN2CC(C(=O)Nc3nnc(SCc4c(Cl)cccc4Cl)s3)CC2=O)cc1 (stereo not given),-21%,?,16%,-6%,?,10µM*
CCn1c(O)c(C=Nc2ccccc2)sc1=S,·,-11%,-4%,42%,6%,?
COc1ccc(C)cc1-n1cnc2cc(C(=O)NC3CCCCCC3)ccc21,·,?,-4%,11%,-18%,-38%[59 µM]
COc1cc(C(C(=O)NC2CCCCC2)N(C(=O)Cc2c[nH]c3ccccc23)c2ccccc2C)cc(OC)c1OC (stereo not given),-14%,-29%,-14%,0%,?,40µM*
O=C(Cc1ccc(-n2cccc2)cc1)N1CCN(c2ccccc2F)CC1,-23%,35µM*,-4%,?,50µM*,50µM*
CCn1c(SCC(=O)Nc2cc(C(C)(C)C)nn2-c2ccccc2)nnc1-c1cccs1,6%,-13%,0%,27%,-29%,9%[59 µM]
CC(=O)N1N=C2/C(=C/c3ccccc3)CCCC2C1c1ccccc1 (stereo not given),0%,?,-23%,-8%,-22%,·
CC12CCC(C(=O)N(CCCN3CCN(Cc4ccccc4)CC3)C1=O)C2(C)C (stereo not given),-4%,?,-12%,5%,50µM*,?
Cc1cc(C)n(CC(O)Cn2c3ccc(Br)cc3c3cc(Br)ccc32)c(=O)n1 (stereo not given),·,-35%,-2%,?,-2%,79µM*
CN(C)c1ccc(S(=O)(=O)NCC(=O)OCC(=O)Nc2cc(Cl)cc(Cl)c2)cc1[N+](=O)[O-],-11%,?,-2%,-19%,?,-17%[59 µM]
CCOc1ncccc1C(=O)OCC(=O)c1cc(C)n(Cc2ccco2)c1C,-16%,?,1%,-3%,50µM*,?
CN(Cc1ccccc1)C(=O)COC(=O)c1ccc[nH]c1=O,9%,22µM*,2%,23%,·,·
c1ccc(OCCCCN2CCCCC2)cc1,0%,-11%,3%,15%,3%,7%[59 µM]
CC(=O)Nc1nc(-c2ccccc2)c(-c2ccccc2)s1,·,-22%,·,25%,·,·
Cc1[nH]c(=O)c(C#N)cc1-c1ccc2nccn2c1,·,·,1%,·,·,13µM*
COc1ccccc1NS(=O)(=O)c1cc(NC(C)=O)ccc1N1CCCCC1,-11%,79µM*,5%,?,·,8.9µM*
O=C(COC(=O)c1cccnc1Cl)c1ccc(F)cc1,5%[11.4 µM],1%,1%,45%,-13%,5%
CSCC[C@H](NC(=O)[C@H](Cc1ccccc1)NC[C@@H](NC[C@@H](N)CS)C(C)C)C(=O)O,·,·,·,·,·,20µM*
Cc1ccc(CN2CCN(C3CCN(S(=O)(=O)N(C)C)CC3)C(=O)C2=O)cc1,·,-13%,5%,18%,-6%,-9%[59 µM]
O=C1C(=O)N(CCCN2CCOCC2)C(c2ccc([N+](=O)[O-])cc2)/C1=C(/O)c1ccc2c(c1)OCO2 (stereo not given),·,-14%,17%,30%,-21%,50µM*
O=C(NNc1cccc(Cl)c1)c1cccnc1Cl,14%,1%,2%,56%,-2%,10µM*
COc1ccc(OC)c(NC(=O)CCn2c(=S)[nH]c3ccccc3c2=O)c1,·,-2%,-12%,37%,-16%,14%
Cc1sc2ncnc(Sc3ccccc3C(=O)O)c2c1C,·,-5%,5%,9%,-9%,-15%[59 µM]
COc1ccccc1-c1nc2ccccc2c(=O)n1O,·,-22%,0%,-13%,?,35µM*
